From PubChem BioAssay AID720553 (National Center for Advancing Translational Sciences (NCATS), 2013)
Out of some 340,000 compounds screened, about 3,300 (0.97%) were called active.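 Rule for the calls: active = maximum activity change below -70%; inconclusive = maximum activity change from -70% to -50%; inactive = maximum activity change above -50%.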 Many of the other results were omitted from the sample, so actives are more common in it than they were.

test system: Potassium voltage-gated channel subfamily H member 2, brain isoform KCNH2 3.1 (human); assay: qHTS for Inhibitors of KCHN2 3.1: Mutant qHTS; details: U2OS KCNH2 3.1, thallium flux FluxOr; active compounds read low
Text: Many antipsychotic drugs that inhibit the neurotransmitter dopamine also bind to hERG1 channel which might help explain their antipsychotic activity but also produces cardiac side effects. The discovery of the novel KCNH2 3.1 isoform offers a potential new target for the development of antipsychotic drugs without cardiac side effects. This proposal will use a high throughput thallium flux assay developed for KCNH2 to screen compounds that modulate the activity of KCNH2 3.1. The wild type KCNH2 channel will also be screened in parallel to help define the selective modulators of this KCNH2 3.1 potassium channel. The resulting compounds will be validated in electrophysiology experiments. The availability of animal models will allow future testing in vivo for effects on memory and other aspects of animal physiology linked with psychosis. NIH Chemical Genomics Center [NCGC] NIH Molecular Libraries Probe Centers Network [MLPCN] MLPCN Grant: MH096539 Assay Submitter (PI): James Barrow, Johns Hopkins University, Lieber Institute for Brain Development
U2OS cells were resuspended in cell media containing 10% fetal calf serum (FCS) at a concentration of 2 million cells / mL. The solution was treated with the mutant (3.1) virus at 1.77 x 10^8 / mL and allowed to incubate at room temperature in the dark. After 4 hours of incubation, DMEM + 10% fetal bovine serum (FBS) was added to the cell solution. Three microliter was then dispensed into a 1536 tissue culture treated black assay plates which were incubated overnight at 37 C. Two microliter of loading buffer (HBSS + HEPES + Red40 dye quencher + FluxOr dye) was added and the assay plates were incubated for 45 min at room temperature in the dark. […] A stimulation buffer was added to the plate and the second kinetic read (2 min) was obtained. The rate constant was calculated from the kinetic reads and normalized to the positive and negative DMSO controls.
% is set by controls: 0 for no effect and ±100 for the full control effect.

| SMILES | activity change |
| --- | --- |
| O=S(=O)(c1cccc(C(F)(F)F)c1)N1c2ccccc2-n2cccc2C1c1cccnc1 (stereo not drawn) | -17.4% (inactive) |
| COc1ccc(NC(=O)N(C)C[C@H]2Oc3ncc(C#C[C@@H](C)O)cc3C(=O)N([C@H](C)CO)C[C@H]2C)cc1 | -1.97% (inactive) |
| Cc1ccc(Nc2nc(N)nc(CN3CCN(Cc4ccccc4)CC3)n2)cc1Cl | -99.4% (active) |
| O=C(NC1CCCC1)c1cc(-c2ccccc2)on1 | 4.52% (inactive) |
| COc1cc(C(=O)NC2CCN(Cc3ccccc3)CC2)cc(Cl)c1OC(C)C | -16.6% (inactive) |
| COc1ccc(-c2ccc(CN3C(CC(C)C)C(=O)N(Cc4cn(CC5CCCCC5)nn4)CCS3(=O)=O)cc2)cn1 (stereo not drawn) | -18% (inactive) |
| COCCNC(=O)c1ccc(N2CCC3(CC2)OCCO3)c([N+](=O)[O-])c1 | 1.85% (inactive) |
| CCCN1Cc2cccc(C(=O)NCc3ccccc3)c2C1=O | -73.5% (active) |
| O=C(/C=C/c1ccc(Cl)cc1)N1CCN(c2ccccc2[N+](=O)[O-])CC1 | -108% (active) |
| CC(C)(C)OC(=O)CNC(=O)c1[nH]cnc1C(=O)N[C@@H](Cc1ccccc1)C(=O)OCc1ccccc1 | -2.87% (inactive) |
| CC1(C(=O)OCC(=O)Nc2ncc(Cl)cc2Cl)CC1(Cl)Cl (stereo not drawn) | 0.747% (inactive) |
| Cc1ccc(COc2ccc(/C=N/NC(=O)CN3CCCCC3)cc2)cc1 | -108% (active) |
| CCOC(=O)C1CCN(C(=O)COc2cc(C)c(Br)c(C)c2)CC1 | -6.53% (inactive) |
| O=C(N/N=C/c1ccc2c(c1)OCO2)C(=O)N1CCCC1 | -5.78% (inactive) |
| Cc1cc(=O)c2ccc(NC(=O)c3ccccc3)cc2[nH]1 | 3.07% (inactive) |
| CCOc1cc(/C=N/NC(=O)CN2CCCCC2)ccc1O | 1.68% (inactive) |
| O=C(CSc1nc2[nH]ncc2c(=O)n1-c1ccccc1)N1CCCc2ccccc21 | -184% (active) |
| CCCC[C@@H]1CN=C(N)N1CCc1cccc(F)c1 | 17.6% (inactive) |
| O=C(CCN1CCN(C/C=C/c2ccccc2)CC1)Nc1cccc(F)c1 | -109% (active) |
| COc1ccc2[nH]c(C)c(CCN(Cc3cccs3)C(=S)Nc3ccccc3OC)c2c1 | -8.67% (inactive) |
| Cc1noc(/C=C/c2ccco2)c1S(=O)(=O)N1CCC(C(=O)Nc2ccc(Cl)cn2)CC1 | -73.5% (active) |
| COc1ccc(S(=O)(=O)N2CCCCC2)cc1NC(=O)COc1ccccc1 | -11.6% (inactive) |

| SMILES | activity change |
| --- | --- |
| Cc1ccc(S(=O)(=O)N2C[C@H]3C(=O)C[C@@H](c4cccc5ccccc45)N(S(=O)(=O)c4ccc(C)cc4)[C@H]3C[C@H]2c2ccc(Cl)cc2)cc1 | 5.42% (inactive) |
| COc1cccc(CC2(CO)CCCN(CC3=Cc4cc(OC)ccc4OC3)C2)c1 (stereo not drawn) | -14.2% (inactive) |
| Cc1ccccc1S(=O)(=O)N1[C@@H](c2cccc(Cl)c2)C(C(=O)O)=CC[C@H]1c1ccc(Cl)cc1 | 10% (inactive) |
| CCOC(=O)C1(CCOc2ccccc2)CCN(Cc2ccc(C#CCCO)cc2)CC1 | -7.38% (inactive) |
| CCN(CC)CCNC(=O)c1ccc(NC(=O)c2cc(-c3ccncc3)nc3ccccc23)cc1 | 4.76% (inactive) |
| O=C1OCCC1=COCCCCOC=C1CCOC1=O | 5.66% (inactive) |
| COC(=O)c1ccc(CN2CCN(CCCc3ccccc3)C(CCO)C2)cc1 (stereo not drawn) | -48.5% (inactive) |
| Cc1noc(/C=C/c2ccco2)c1S(=O)(=O)N1CCC(C(=O)N2CCc3ccccc32)CC1 | -11.8% (inactive) |
| O=C(CSc1nnc(-c2cccnc2)n1Cc1ccco1)c1ccc(Cl)c(Cl)c1 | -12.1% (inactive) |
| COCC(=O)Nc1c(C(=O)N2CCCC2)oc2ccccc12 | 6.72% (inactive) |
| COC(=O)C(Cc1c[nH]c2ccccc12)NC(=O)CCNC(=O)c1ccco1 (stereo not drawn) | 3.09% (inactive) |
| Nc1cc(C(=O)N2CCN(c3ccccc3Cl)CC2)ccc1N1CC2CC(C1)c1cccc(=O)n1C2 (stereo not drawn) | 6.28% (inactive) |
| O=C1[C@H]2[C@@H](c3ccc(F)cc3)N3C(=O)N(c4ccc(C(F)(F)F)cc4)C(=O)[C@@]3(Cc3ccccc3)[C@H]2C(=O)N1C1CCCCC1 | -14.9% (inactive) |
| CC(C)N1C(=O)N(c2ccccc2)C(C)(O)CC1(C)C (stereo not drawn) | -71.4% (active) |
| CC(C)(C)N(CC#CCC(O)(c1ccccc1)C1CCCC1)CCO (stereo not drawn) | -6.97% (inactive) |
| CN(C)/C=C(/C(=O)c1ccccc1Cl)S(C)(=O)=O | -180% (active) |
| COc1ccc(CCNC(=O)COC(=O)Cc2ccccc2F)cc1 | 8.82% (inactive) |
| O=C(Nc1ccncc1)c1ccccc1[N+](=O)[O-] | 8.15% (inactive) |
| CCOc1cc(/C=N/NC(=O)c2c(C)nc3ccc(Cl)cn23)ccc1O | 6.54% (inactive) |
| O=C(Cc1cccs1)Nc1nnc(C2CC2)s1 | -217% (active) |
| O=C(C1CCN(C2CCN(Cc3ccc4cc(F)ccc4n3)CC2)CC1)N1CCCC1 | -46.6% (inactive) |
